# What was measured:
# Test in all cases: DAPPL (digital affinity profiling via proximity ligation, sequencing); 10 mM Tris-HCl pH 7.5, 50 mM NaCl, 1 mM DTT, 4% glycerol, room temperature, 30 min; GST-TFs on glutathione beads, 16-mer random dsDNA library, 0.1% formaldehyde crosslink after washing; high values mean tight binding
# [1] = biological target: T1, FLI1 (Homo sapiens, UniProt Q01543 1-452); details: protein: recombinant; tags: N-terminal GST; dsDNA, one strand shown
# T1 sequence: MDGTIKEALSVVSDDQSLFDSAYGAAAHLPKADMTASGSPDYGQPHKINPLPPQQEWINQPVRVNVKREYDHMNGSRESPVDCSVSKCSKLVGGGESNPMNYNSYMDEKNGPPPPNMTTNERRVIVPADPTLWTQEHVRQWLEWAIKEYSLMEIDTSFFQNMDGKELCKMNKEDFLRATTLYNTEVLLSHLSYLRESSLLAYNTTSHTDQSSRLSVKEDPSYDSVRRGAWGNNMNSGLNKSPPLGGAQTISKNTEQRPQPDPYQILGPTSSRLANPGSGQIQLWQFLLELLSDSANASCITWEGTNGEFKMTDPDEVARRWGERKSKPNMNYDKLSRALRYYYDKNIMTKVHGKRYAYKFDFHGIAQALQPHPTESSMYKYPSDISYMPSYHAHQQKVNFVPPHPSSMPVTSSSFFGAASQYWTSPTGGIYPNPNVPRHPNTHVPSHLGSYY
# Outline: (§1)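 A tag-only sample was pooled with DNA-barcoded human transcription factors that had been expressed in yeast as GST fusions and captured on glutathione beads. The pools were incubated for 30 min at room temperature with 200 nmole of a random double-stranded 16-mer DNA library in Tris/NaCl/DTT/glycerol buffer, then washed, crosslinked with 0.1% formaldehyde, proximity-ligated (BsaI/T4 ligase, 1 h, 37 °C), PCR-amplified and sequenced on an Illumina NextSeq500. Binding signal is each hexamer's read frequency for a factor divided by its frequency for the tag-only sample.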
# [2] = biological target: T2, ELK1 (Homo sapiens, UniProt P19419 1-428); details: protein: recombinant; tags: N-terminal GST; dsDNA, one strand shown
# T2 sequence: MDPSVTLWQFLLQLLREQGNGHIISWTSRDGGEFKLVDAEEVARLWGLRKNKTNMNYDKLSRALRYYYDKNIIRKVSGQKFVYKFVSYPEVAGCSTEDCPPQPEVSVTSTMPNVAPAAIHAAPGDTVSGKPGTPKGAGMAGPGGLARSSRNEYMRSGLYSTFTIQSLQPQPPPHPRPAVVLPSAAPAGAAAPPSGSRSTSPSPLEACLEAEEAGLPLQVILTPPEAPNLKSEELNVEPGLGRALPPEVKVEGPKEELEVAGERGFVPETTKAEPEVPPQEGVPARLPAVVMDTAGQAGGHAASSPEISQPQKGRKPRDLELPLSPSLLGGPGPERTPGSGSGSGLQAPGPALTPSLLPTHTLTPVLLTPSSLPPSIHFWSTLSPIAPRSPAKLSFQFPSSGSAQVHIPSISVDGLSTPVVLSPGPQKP
# Outline: as §1
# [3] = biological target: T3, GABPA (Homo sapiens, UniProt Q06546 1-454); details: protein: recombinant; tags: N-terminal GST; dsDNA, one strand shown
# T3 sequence: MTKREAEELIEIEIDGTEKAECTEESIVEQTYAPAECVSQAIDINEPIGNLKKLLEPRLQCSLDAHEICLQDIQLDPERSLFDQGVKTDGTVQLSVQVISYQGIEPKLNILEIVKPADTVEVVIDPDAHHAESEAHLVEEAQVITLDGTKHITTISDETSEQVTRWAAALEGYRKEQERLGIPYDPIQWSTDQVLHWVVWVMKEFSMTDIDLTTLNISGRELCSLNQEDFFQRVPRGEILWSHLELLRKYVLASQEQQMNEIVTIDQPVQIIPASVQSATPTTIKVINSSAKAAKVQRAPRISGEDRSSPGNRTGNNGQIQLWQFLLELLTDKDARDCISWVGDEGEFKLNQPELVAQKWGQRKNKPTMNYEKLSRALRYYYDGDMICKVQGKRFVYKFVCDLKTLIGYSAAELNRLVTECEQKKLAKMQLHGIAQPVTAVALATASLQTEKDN
# Outline: as §1
# [4] = biological target: T4, ERG (Homo sapiens, UniProt P11308 1-479); details: protein: recombinant; tags: N-terminal GST; dsDNA, one strand shown
# T4 sequence: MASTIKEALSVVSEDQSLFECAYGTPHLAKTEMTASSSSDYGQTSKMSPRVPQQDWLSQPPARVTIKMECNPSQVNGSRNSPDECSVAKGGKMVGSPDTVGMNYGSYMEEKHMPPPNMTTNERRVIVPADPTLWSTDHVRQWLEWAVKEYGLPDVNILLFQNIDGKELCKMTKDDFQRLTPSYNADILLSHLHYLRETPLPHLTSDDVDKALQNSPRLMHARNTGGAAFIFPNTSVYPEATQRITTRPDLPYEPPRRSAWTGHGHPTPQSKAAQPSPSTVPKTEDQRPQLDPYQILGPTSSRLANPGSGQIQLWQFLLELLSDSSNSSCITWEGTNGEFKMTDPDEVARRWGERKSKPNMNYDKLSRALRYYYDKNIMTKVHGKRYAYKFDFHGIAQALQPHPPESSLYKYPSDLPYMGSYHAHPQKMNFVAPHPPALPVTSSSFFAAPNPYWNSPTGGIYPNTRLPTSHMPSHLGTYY
# Outline: as §1
# [5] = biological target: ELF1 (Homo sapiens, UniProt P32519 1-619); details: protein: recombinant; tags: N-terminal GST; dsDNA, one strand shown
# ELF1, sequence (P32519 whole entry): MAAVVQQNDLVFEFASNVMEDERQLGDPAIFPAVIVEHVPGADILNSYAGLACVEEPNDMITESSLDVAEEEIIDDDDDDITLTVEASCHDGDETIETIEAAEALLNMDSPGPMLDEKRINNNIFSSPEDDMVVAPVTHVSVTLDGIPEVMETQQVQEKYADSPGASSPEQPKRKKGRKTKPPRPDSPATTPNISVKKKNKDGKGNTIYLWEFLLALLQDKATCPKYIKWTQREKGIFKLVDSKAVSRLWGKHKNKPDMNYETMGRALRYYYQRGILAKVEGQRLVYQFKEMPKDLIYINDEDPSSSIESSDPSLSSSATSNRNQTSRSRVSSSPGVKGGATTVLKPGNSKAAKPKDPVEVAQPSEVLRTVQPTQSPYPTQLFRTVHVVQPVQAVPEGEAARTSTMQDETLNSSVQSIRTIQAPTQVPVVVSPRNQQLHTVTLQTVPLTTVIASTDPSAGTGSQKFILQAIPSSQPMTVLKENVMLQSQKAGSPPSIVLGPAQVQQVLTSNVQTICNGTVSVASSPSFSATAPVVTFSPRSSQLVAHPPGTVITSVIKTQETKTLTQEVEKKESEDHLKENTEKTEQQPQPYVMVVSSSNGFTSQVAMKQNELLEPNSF
# Outline: as §1
# [6] = biological target: T5, EHF (Homo sapiens, UniProt Q9NZC4 1-300); details: protein: recombinant; tags: N-terminal GST; dsDNA, one strand shown
# T5 sequence: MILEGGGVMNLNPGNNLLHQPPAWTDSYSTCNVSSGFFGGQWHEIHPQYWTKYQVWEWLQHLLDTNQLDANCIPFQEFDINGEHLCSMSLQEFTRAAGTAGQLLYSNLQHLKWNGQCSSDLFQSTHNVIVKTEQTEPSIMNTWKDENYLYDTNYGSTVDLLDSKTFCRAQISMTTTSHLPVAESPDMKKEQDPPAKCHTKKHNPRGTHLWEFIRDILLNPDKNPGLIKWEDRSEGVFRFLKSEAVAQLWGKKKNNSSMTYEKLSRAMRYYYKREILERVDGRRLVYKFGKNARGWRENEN
# Outline: as §1
# [7] = biological target: SPI1 (Homo sapiens, UniProt P17947 1-270); details: protein: recombinant; tags: N-terminal GST; dsDNA, one strand shown
# Outline: as §1
# [8] = biological target: SPIB (Homo sapiens, UniProt Q01892 1-262); details: protein: recombinant; tags: N-terminal GST; dsDNA, one strand shown
# SPIB, sequence (Q01892 whole entry): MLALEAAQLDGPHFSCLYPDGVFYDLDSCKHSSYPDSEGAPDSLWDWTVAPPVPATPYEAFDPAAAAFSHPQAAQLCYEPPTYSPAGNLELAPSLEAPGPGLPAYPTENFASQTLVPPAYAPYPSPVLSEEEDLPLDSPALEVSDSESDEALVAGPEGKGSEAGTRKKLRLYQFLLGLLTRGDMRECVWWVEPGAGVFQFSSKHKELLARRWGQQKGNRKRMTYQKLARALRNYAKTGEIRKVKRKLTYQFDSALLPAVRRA
# Outline: as §1
# [9] = biological target: T6, ELK3 (Homo sapiens, UniProt P41970 1-407); details: protein: recombinant; tags: N-terminal GST; dsDNA, one strand shown
# T6 sequence: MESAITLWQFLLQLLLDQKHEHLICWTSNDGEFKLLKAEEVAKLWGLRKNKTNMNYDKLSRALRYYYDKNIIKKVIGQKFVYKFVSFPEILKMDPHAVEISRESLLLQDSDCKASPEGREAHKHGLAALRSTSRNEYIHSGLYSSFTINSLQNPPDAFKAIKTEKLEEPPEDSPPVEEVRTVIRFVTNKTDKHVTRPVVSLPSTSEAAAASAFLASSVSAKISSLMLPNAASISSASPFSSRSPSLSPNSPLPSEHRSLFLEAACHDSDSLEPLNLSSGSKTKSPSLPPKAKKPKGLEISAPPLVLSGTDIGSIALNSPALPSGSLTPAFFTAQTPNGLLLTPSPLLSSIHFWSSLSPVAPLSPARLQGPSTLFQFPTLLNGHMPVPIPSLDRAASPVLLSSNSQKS
# Outline: as §1
# [10] = biological target: T7, FEV (Homo sapiens, UniProt Q99581 1-238); details: protein: recombinant; tags: N-terminal GST; dsDNA, one strand shown
# T7 sequence: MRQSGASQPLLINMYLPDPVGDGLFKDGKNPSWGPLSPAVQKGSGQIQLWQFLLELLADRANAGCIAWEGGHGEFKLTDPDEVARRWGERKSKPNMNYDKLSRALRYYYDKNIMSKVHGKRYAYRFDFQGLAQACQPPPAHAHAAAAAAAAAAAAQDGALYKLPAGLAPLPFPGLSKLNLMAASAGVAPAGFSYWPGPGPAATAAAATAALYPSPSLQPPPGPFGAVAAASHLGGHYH
# Outline: as §1
# [11] = biological target: ETV5 (Homo sapiens, UniProt P41161 1-510); details: protein: recombinant; tags: N-terminal GST; dsDNA, one strand shown
# ETV5, sequence (P41161 whole entry): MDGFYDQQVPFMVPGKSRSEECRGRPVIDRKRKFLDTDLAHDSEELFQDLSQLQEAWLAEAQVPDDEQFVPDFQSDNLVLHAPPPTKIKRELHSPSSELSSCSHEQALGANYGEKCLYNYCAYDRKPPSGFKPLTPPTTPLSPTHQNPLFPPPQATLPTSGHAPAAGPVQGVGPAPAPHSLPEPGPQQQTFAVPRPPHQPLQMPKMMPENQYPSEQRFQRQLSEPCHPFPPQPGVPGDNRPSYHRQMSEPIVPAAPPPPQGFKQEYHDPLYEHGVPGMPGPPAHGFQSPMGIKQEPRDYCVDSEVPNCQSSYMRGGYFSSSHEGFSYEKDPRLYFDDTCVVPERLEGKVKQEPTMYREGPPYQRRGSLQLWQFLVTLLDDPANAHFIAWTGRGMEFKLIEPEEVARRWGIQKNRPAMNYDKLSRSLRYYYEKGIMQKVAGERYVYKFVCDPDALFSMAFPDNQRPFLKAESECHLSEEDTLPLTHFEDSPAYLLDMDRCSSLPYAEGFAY
# Outline: as §1
# [12] = biological target: HSF1 (Homo sapiens, UniProt Q00613 1-529); details: protein: recombinant; tags: N-terminal GST; chain copies: 3; dsDNA, one strand shown
# HSF1, sequence (Q00613 whole entry): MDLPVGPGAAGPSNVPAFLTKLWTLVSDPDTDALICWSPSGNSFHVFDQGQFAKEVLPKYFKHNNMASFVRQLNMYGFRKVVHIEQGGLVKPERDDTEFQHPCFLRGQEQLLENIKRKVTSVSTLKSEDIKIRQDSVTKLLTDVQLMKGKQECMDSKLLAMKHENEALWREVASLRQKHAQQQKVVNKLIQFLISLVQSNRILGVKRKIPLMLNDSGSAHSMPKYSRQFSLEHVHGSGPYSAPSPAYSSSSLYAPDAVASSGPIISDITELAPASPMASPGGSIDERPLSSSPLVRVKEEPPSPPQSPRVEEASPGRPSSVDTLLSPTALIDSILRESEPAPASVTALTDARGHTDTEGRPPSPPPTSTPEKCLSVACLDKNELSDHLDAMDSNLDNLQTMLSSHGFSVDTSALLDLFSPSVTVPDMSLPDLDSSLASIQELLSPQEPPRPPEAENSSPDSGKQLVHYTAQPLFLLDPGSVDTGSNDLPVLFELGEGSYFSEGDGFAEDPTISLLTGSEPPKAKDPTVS
# Outline: as §1
# [13] = biological target: T8, SPIC (Homo sapiens, UniProt Q8N5J4 1-248); details: protein: recombinant; tags: N-terminal GST; dsDNA, one strand shown
# T8 sequence: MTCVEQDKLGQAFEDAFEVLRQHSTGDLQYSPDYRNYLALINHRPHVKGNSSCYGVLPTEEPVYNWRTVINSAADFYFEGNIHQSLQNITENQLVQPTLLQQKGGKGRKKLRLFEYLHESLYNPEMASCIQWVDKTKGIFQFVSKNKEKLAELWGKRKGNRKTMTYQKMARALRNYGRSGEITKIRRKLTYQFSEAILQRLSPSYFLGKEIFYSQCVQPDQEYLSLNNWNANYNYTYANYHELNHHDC
# Outline: as §1
# [14] = biological target: ELF4 (Homo sapiens, UniProt Q99607 1-663); details: protein: recombinant; tags: N-terminal GST; dsDNA, one strand shown
# ELF4, sequence (Q99607 whole entry): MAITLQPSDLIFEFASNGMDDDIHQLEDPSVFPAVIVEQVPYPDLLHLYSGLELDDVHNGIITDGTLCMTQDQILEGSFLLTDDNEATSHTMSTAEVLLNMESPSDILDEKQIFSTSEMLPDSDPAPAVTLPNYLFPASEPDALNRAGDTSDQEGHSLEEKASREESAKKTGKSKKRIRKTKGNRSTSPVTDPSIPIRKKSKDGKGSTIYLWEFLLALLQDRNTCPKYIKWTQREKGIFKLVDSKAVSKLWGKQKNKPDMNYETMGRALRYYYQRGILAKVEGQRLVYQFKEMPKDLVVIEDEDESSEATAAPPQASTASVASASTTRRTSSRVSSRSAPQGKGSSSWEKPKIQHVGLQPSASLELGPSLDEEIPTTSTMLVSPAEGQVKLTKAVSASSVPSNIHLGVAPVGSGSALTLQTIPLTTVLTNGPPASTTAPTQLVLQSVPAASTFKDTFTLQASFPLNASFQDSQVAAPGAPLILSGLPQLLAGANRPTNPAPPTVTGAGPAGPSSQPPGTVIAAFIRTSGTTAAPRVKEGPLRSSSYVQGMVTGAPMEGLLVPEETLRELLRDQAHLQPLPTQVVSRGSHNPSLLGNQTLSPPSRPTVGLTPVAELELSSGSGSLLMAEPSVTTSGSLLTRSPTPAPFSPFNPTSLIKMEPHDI
# Outline: as §1
# [15] = biological target: T9, ELK4 (Homo sapiens, UniProt P28324-2 1-405); details: protein: recombinant; tags: N-terminal GST; dsDNA, one strand shown
# T9 sequence: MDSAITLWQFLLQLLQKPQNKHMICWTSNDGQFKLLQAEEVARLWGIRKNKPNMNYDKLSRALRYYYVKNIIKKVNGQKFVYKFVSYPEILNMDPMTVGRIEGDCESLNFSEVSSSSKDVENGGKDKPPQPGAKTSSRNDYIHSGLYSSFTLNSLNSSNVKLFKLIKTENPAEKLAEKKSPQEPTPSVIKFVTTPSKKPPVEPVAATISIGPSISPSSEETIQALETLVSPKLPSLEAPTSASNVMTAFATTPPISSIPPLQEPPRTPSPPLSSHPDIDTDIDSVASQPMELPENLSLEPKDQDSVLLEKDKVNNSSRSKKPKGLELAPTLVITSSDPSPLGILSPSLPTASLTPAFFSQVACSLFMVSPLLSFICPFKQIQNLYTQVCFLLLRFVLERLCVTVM
# Outline: as §1
# [16] = biological target: T10, ETV2 (Homo sapiens, UniProt O00321 1-342); details: protein: recombinant; tags: N-terminal GST; dsDNA, one strand shown
# T10 sequence: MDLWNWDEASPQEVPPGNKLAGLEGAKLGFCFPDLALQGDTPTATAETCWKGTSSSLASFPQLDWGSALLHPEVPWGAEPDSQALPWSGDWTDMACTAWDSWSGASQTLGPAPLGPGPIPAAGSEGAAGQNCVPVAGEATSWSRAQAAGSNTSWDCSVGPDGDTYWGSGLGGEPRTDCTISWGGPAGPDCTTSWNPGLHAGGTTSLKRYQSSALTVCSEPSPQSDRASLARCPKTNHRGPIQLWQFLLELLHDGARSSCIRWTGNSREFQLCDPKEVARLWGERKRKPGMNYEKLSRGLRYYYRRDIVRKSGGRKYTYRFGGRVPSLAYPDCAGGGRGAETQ
# Outline: as §1
# [17] = biological target: T11, ELF3 (Homo sapiens, UniProt P78545 1-371); details: protein: recombinant; tags: N-terminal GST; dsDNA, one strand shown
# T11 sequence: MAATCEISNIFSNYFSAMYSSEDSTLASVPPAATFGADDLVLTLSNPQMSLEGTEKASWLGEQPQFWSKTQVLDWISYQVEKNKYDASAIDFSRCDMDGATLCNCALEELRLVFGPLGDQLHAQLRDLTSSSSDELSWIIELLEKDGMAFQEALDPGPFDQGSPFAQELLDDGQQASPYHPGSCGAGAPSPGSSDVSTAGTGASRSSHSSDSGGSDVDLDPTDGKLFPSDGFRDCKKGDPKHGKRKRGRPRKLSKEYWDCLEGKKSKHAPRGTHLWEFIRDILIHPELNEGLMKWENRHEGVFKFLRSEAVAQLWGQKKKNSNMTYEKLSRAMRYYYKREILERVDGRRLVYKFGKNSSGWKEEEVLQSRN
# Outline: as §1
# [18] = biological target: CRX (Homo sapiens, UniProt O43186 1-299); details: protein: recombinant; tags: N-terminal GST; dsDNA, one strand shown
# CRX, sequence (O43186 whole entry): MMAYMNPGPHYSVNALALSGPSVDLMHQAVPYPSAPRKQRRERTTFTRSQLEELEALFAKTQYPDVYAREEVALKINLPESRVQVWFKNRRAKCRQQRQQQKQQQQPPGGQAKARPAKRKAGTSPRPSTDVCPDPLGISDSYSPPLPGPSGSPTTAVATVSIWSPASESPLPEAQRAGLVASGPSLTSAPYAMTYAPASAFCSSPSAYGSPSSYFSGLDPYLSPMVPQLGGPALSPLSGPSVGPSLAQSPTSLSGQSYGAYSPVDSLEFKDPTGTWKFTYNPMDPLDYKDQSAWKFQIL
# Outline: as §1
# [19] = biological target: ETV1 (Homo sapiens, UniProt P50549 1-477); details: protein: recombinant; tags: N-terminal GST; dsDNA, one strand shown
# ETV1, sequence (P50549 whole entry): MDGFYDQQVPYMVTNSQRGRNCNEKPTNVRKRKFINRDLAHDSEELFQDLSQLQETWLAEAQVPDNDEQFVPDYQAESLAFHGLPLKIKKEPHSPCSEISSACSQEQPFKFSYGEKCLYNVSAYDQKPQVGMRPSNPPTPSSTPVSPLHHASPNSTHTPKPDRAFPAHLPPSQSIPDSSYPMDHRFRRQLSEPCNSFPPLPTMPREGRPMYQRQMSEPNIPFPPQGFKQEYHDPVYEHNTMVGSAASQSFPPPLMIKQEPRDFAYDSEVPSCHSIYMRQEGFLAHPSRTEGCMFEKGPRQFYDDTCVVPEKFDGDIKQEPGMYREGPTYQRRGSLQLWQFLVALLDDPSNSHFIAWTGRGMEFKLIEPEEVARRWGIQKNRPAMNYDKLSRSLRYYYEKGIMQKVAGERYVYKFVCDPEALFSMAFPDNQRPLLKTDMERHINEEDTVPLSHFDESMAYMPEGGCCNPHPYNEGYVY
# Outline: as §1
sequence,measurement,setting,value
CACGTT,binding signal,[1],"1.28 fold enrichment (6-mer frequency, TF over GST control)"
same,binding signal,[2],"1.35 fold enrichment (6-mer frequency, TF over GST control)"
same,binding signal,[3],"1.3 fold enrichment (6-mer frequency, TF over GST control)"
same,binding signal,[4],"1.28 fold enrichment (6-mer frequency, TF over GST control)"
same,binding signal,[5],"1.29 fold enrichment (6-mer frequency, TF over GST control)"
same,binding signal,[6],"1.24 fold enrichment (6-mer frequency, TF over GST control)"
same,binding signal,[7],"1.3 fold enrichment (6-mer frequency, TF over GST control)"
same,binding signal,[8],"1.21 fold enrichment (6-mer frequency, TF over GST control)"
same,binding signal,[9],"1.25 fold enrichment (6-mer frequency, TF over GST control)"
same,binding signal,[10],"1.26 fold enrichment (6-mer frequency, TF over GST control)"
same,binding signal,[11],"1.3 fold enrichment (6-mer frequency, TF over GST control)"
same,binding signal,[12],"1.11 fold enrichment (6-mer frequency, TF over GST control)"
same,binding signal,[13],"1.33 fold enrichment (6-mer frequency, TF over GST control)"
same,binding signal,[14],"1.31 fold enrichment (6-mer frequency, TF over GST control)"
same,binding signal,[15],"1.29 fold enrichment (6-mer frequency, TF over GST control)"
same,binding signal,[16],"1.36 fold enrichment (6-mer frequency, TF over GST control)"
same,binding signal,[17],"1 fold enrichment (6-mer frequency, TF over GST control)"
same,binding signal,[18],"1.08 fold enrichment (6-mer frequency, TF over GST control)"
same,binding signal,[19],"1.21 fold enrichment (6-mer frequency, TF over GST control)"

# — paper PMC7862700, “An all-to-all approach to the identification of sequence-specific readers for epigenetic DNA modifications on cytosine”
